# Assay results: article PMC7862700, “An all-to-all approach to the identification of sequence-specific readers for epigenetic DNA modifications on cytosine”
# How the values were obtained:
# Test in all cases: DAPPL (digital affinity profiling via proximity ligation, sequencing); 10 mM Tris-HCl pH 7.5, 50 mM NaCl, 1 mM DTT, 4% glycerol, room temperature, 30 min; GST-TFs on glutathione beads, 16-mer random dsDNA library, 0.1% formaldehyde crosslink after washing; high values mean tight binding
# FEV = target: T1, FEV (Homo sapiens, UniProt Q99581 1-238); conditions: protein: recombinant; tags: N-terminal GST; dsDNA, one strand shown
# T1 sequence: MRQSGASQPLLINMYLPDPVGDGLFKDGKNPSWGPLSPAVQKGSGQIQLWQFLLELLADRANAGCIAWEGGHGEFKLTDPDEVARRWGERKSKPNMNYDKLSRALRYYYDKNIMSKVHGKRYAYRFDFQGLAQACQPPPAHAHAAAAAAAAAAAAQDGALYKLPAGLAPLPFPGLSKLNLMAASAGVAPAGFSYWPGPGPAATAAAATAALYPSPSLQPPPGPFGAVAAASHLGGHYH
# Method in brief: (§1)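 Pools of DNA-barcoded human transcription factors, expressed in yeast as GST fusions on glutathione beads and combined with a tag-only sample, were incubated with 200 nmole of a 16-mer random double-stranded DNA library. Incubation took 30 min at room temperature in Tris/NaCl/DTT/glycerol buffer and was followed by washing, 0.1% formaldehyde crosslinking, proximity ligation (BsaI/T4 ligase, 1 h, 37 °C), PCR amplification and sequencing on an Illumina NextSeq500. Binding signal is the ratio of a hexamer's read frequency for a factor to its frequency for the tag-only sample.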
# ETV5 = ETV5 (Homo sapiens, UniProt P41161 1-510); conditions: protein: recombinant; tags: N-terminal GST; dsDNA, one strand shown
# Method in brief: as §1
# HSF1 = HSF1 (Homo sapiens, UniProt Q00613 1-529); conditions: protein: recombinant; tags: N-terminal GST; chain copies: 3; dsDNA, one strand shown
# Method in brief: as §1
# SPIC = target: T2, SPIC (Homo sapiens, UniProt Q8N5J4 1-248); conditions: protein: recombinant; tags: N-terminal GST; dsDNA, one strand shown
# T2 sequence: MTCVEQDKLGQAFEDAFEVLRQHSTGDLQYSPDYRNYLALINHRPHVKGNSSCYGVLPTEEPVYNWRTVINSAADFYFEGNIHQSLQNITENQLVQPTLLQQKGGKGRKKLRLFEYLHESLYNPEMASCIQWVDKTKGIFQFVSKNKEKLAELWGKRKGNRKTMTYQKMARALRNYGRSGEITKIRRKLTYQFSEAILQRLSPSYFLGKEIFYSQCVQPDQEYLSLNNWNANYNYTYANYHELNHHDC
# Method in brief: as §1
# ELF4 = ELF4 (Homo sapiens, UniProt Q99607 1-663); conditions: protein: recombinant; tags: N-terminal GST; dsDNA, one strand shown
# Method in brief: as §1
# ELK4 = target: T3, ELK4 (Homo sapiens, UniProt P28324-2 1-405); conditions: protein: recombinant; tags: N-terminal GST; dsDNA, one strand shown
# T3 sequence: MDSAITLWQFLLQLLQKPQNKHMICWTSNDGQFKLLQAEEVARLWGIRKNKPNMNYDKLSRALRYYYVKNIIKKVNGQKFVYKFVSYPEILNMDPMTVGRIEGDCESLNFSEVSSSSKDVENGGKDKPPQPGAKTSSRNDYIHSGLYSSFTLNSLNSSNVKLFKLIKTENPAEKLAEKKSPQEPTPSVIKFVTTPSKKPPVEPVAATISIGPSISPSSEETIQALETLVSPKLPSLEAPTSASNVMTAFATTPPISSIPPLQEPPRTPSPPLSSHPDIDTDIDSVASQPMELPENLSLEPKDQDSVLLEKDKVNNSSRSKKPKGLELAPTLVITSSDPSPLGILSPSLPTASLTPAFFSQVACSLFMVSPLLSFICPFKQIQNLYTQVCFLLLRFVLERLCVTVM
# Method in brief: as §1
# ETV2 = target: T4, ETV2 (Homo sapiens, UniProt O00321 1-342); conditions: protein: recombinant; tags: N-terminal GST; dsDNA, one strand shown
# T4 sequence: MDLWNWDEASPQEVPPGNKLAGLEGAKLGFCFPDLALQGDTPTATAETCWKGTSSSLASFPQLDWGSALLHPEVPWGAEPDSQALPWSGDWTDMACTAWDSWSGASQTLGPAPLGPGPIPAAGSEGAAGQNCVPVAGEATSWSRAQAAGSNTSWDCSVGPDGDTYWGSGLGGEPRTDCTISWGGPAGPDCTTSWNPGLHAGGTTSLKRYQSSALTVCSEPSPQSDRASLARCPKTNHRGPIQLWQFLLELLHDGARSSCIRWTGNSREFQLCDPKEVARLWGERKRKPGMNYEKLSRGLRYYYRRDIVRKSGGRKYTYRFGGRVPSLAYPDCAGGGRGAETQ
# Method in brief: as §1
# ELF3 = target: T5, ELF3 (Homo sapiens, UniProt P78545 1-371); conditions: protein: recombinant; tags: N-terminal GST; dsDNA, one strand shown
# T5 sequence: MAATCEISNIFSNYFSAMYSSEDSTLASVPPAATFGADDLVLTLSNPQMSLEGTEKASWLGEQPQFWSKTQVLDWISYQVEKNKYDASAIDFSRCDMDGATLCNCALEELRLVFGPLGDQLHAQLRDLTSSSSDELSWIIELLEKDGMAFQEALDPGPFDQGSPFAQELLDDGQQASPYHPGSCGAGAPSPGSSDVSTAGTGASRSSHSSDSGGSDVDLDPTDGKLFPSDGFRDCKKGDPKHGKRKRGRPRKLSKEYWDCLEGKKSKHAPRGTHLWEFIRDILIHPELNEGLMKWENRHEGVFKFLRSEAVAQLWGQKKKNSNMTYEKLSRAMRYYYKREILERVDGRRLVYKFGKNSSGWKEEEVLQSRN
# Method in brief: as §1
# CRX = CRX (Homo sapiens, UniProt O43186 1-299); conditions: protein: recombinant; tags: N-terminal GST; dsDNA, one strand shown
# Method in brief: as §1
# ETV1 = ETV1 (Homo sapiens, UniProt P50549 1-477); conditions: protein: recombinant; tags: N-terminal GST; dsDNA, one strand shown
# Method in brief: as §1
# Sequence of ETV1 (P50549 whole entry): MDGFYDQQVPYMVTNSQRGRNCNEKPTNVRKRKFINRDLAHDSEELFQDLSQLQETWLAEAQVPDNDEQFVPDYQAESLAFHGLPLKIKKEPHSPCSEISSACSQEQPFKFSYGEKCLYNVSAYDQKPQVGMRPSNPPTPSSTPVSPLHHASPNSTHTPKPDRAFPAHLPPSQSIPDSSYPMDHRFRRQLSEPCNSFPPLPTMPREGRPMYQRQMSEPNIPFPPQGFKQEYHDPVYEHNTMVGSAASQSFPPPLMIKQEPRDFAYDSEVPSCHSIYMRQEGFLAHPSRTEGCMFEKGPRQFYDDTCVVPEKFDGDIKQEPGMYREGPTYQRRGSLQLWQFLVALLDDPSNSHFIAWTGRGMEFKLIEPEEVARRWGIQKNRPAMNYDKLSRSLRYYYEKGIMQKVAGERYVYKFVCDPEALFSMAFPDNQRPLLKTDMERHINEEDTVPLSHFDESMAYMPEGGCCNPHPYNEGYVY
# Sequence of ETV5 (P41161 whole entry): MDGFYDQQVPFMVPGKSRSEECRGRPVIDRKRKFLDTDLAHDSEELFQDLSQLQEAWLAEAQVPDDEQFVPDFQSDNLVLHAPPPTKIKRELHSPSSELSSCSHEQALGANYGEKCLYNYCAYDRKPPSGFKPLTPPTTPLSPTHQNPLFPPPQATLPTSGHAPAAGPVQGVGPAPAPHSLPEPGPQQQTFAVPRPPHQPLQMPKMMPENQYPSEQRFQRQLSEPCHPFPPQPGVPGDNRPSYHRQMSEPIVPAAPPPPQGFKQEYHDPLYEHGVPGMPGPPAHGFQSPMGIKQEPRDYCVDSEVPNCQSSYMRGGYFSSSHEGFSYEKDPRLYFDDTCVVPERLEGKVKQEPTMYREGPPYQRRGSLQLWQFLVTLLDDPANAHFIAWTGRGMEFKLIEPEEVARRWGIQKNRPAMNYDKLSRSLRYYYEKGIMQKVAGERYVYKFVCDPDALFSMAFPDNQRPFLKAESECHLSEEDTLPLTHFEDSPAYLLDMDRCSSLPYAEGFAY
# Sequence of HSF1 (Q00613 whole entry): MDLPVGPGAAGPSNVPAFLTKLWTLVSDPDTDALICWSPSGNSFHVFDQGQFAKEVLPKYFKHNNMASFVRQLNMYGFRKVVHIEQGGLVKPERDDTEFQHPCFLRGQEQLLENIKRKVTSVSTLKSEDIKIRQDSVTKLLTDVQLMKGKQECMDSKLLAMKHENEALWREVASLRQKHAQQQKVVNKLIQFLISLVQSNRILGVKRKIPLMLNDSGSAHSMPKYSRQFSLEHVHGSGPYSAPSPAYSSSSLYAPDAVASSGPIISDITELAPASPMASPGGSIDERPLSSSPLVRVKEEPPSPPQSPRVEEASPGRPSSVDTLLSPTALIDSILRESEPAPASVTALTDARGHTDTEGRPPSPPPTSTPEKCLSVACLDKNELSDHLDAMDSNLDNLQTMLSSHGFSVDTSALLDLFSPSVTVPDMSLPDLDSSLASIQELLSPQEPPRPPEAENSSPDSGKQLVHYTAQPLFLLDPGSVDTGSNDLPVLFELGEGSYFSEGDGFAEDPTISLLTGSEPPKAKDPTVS
# Sequence of ELF4 (Q99607 whole entry): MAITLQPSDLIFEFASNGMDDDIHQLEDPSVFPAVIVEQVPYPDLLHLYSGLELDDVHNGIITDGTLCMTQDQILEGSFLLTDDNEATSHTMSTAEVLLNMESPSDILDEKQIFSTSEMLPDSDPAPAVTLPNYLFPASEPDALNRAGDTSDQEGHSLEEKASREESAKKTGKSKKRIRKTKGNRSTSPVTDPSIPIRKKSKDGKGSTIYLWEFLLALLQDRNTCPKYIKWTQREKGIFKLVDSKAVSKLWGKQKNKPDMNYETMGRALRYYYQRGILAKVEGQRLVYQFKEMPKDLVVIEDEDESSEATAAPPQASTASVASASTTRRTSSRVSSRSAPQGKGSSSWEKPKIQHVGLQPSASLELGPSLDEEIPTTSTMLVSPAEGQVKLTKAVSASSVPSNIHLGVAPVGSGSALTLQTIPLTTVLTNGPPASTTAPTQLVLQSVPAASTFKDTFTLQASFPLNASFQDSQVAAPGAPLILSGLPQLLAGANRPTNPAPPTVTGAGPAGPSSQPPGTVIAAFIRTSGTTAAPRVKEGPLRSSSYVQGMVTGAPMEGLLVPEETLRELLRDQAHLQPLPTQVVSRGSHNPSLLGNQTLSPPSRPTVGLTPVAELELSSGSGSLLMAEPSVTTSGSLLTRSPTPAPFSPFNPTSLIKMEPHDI
# Sequence of CRX (O43186 whole entry): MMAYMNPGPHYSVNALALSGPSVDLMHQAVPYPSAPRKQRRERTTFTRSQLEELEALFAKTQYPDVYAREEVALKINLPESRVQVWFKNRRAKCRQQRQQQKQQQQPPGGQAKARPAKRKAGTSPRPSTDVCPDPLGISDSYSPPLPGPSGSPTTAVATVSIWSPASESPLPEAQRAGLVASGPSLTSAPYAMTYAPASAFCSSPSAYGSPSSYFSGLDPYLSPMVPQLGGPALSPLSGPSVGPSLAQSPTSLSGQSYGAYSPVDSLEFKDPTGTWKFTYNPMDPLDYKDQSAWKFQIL
sequence,measurement,setting,value
GGACCT,binding signal,FEV,"1.47 fold enrichment (6-mer frequency, TF over GST control)"
same,binding signal,ETV5,"1.37 fold enrichment (6-mer frequency, TF over GST control)"
same,binding signal,HSF1,"1.18 fold enrichment (6-mer frequency, TF over GST control)"
same,binding signal,SPIC,"1.46 fold enrichment (6-mer frequency, TF over GST control)"
same,binding signal,ELF4,"1.42 fold enrichment (6-mer frequency, TF over GST control)"
same,binding signal,ELK4,"1.31 fold enrichment (6-mer frequency, TF over GST control)"
same,binding signal,ETV2,"1.57 fold enrichment (6-mer frequency, TF over GST control)"
same,binding signal,ELF3,"1.14 fold enrichment (6-mer frequency, TF over GST control)"
same,binding signal,CRX,"1.1 fold enrichment (6-mer frequency, TF over GST control)"
same,binding signal,ETV1,"1.28 fold enrichment (6-mer frequency, TF over GST control)"
